{"source": "PubChem BioAssay AID1010", "about": "(Sanford-Burnham Center for Chemical Genomics, 2008)", "note": "The whole screen tested about 48,000 compounds, of which about 160 (0.33%) were called active. What follows is part of a selection rich in actives, with near analogues and random picks from the rest. Values without a mark were called inactive.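 The calls were made as follows: active = survival measured by cellular ATP above 50% at 15 µg/ml in the first screen; inactive = the rest.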"}
{"assay": "protection against thapsigargin ER stress killing – CSM14.1 cells, ATP luminescence, primary screen (AID 1010);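 also: cell death triggered by about 15 µM thapsigargin; ATP read 24 h after thapsigargin was added; plate controls were thapsigargin with DMSO for no effect and DMSO without thapsigargin for full effect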", "conditions": "CSM14.1 thapsigargin ER stress survival, stronger effect = higher value, screened at 15 µg/mL (by protocol)"}
{"smiles": "Cn1cc(/C=C2/SC(=S)N(c3ccccc3)C2=O)c2ccccc21", "relative survival (cellular ATP)": "6.8%"}
{"smiles": "COc1cc(C2NC(=S)NC(C)=C2C(=O)Nc2ccccc2)ccc1O", "note": "(stereo not drawn)", "relative survival (cellular ATP)": "3.8%"}
{"smiles": "COC(=O)C1=C(C)NC2=C(C(=O)CC(c3ccc(OC)c(OC)c3)C2)C1c1ccccc1OCc1ccccc1", "note": "(stereo not drawn)", "relative survival (cellular ATP)": "60.6% (active)"}
{"smiles": "O=C(O)c1ccccc1C(=O)N1CCN(C(=O)c2ccccc2C(=O)O)CC1", "relative survival (cellular ATP)": "-0.9%"}
{"smiles": "O=c1[nH]c(=O)n(-c2ccc(Cl)cc2)c(O)c1/C=C1/C=CC=N1", "relative survival (cellular ATP)": "64.8% (active)"}
{"smiles": "COc1ccc(/C(O)=C2/C(=O)C(=O)N(CCCCCC(=O)O)C2c2ccccc2)cc1", "note": "(stereo not drawn)", "relative survival (cellular ATP)": "2.4%"}
{"smiles": "COc1ccc2ccccc2c1-c1cc(C(=O)NN)[nH]n1", "relative survival (cellular ATP)": "-1%"}
{"smiles": "Cc1ccccc1NC(=S)N1CCN(c2cccc(Cl)c2)CC1", "relative survival (cellular ATP)": "6.6%"}
{"smiles": "O=C(/C=C/c1ccccc1Cl)c1ccc(NC(=O)c2cccs2)cc1", "relative survival (cellular ATP)": "1.3%"}
{"smiles": "COc1ccc(CCN2C(=O)CC(Cc3ccc(Cl)cc3)C2=O)cc1OC", "note": "(stereo not drawn)", "relative survival (cellular ATP)": "10.7%"}
{"smiles": "Cc1ccc(C(=O)Nc2ccc(Cl)cc2)o1", "relative survival (cellular ATP)": "2.1%"}
{"smiles": "COc1ccc(Br)cc1-c1nc2nnc(C)n2[nH]1", "relative survival (cellular ATP)": "7.4%"}
{"smiles": "NC(=O)c1c(NC(=O)c2ccccc2F)sc2c1CCCCCC2", "relative survival (cellular ATP)": "57.3% (active)"}
{"smiles": "Oc1c(/C=C2/C=Nc3ccccc32)sc(=S)n1Cc1ccccc1", "relative survival (cellular ATP)": "11%"}
{"smiles": "COc1cc(OC)cc(C(=O)Nc2ccc3nn(-c4ccc(F)cc4)nc3c2)c1", "relative survival (cellular ATP)": "4%"}
{"smiles": "CN(C)CCOC(=O)CCN1C(=O)/C(=C/c2ccc(Cl)cc2Cl)SC1=S", "relative survival (cellular ATP)": "-20.4%"}
{"smiles": "Cc1cc(NC(=O)COC(=O)/C=C/c2ccc([N+](=O)[O-])cc2)no1", "relative survival (cellular ATP)": "1.8%"}
{"smiles": "O=C(Nc1cccc(F)c1)c1sc2ccccc2c1Cl", "relative survival (cellular ATP)": "1.2%"}
{"smiles": "CCCCS(=O)(=O)CC(O)COc1ccccc1", "note": "(stereo not drawn)", "relative survival (cellular ATP)": "10.3%"}
{"smiles": "COc1cc(C2Nc3ccc4ccccc4c3C3=C2C(=O)CC(C)(C)C3)c(Br)cc1O", "note": "(stereo not drawn)", "relative survival (cellular ATP)": "1.3%"}
{"smiles": "COc1ccc(C2CC(c3cccs3)=NN2c2ccc(F)cc2)cc1OC", "note": "(stereo not drawn)", "relative survival (cellular ATP)": "3.6%"}
{"smiles": "NS(=O)(=O)c1cccc(C(=O)Nc2ccc([N+](=O)[O-])cc2)c1", "relative survival (cellular ATP)": "4.7%"}
{"smiles": "CCOc1cccc(-c2cc(C(=O)N3CCCCCC3)c3ccccc3n2)c1", "relative survival (cellular ATP)": "3.9%"}
{"smiles": "CCN1C(=O)/C(=C/c2ccc(NC(=O)c3ccc4ncccc4c3)cc2)SC1=S", "relative survival (cellular ATP)": "8.8%"}
{"smiles": "CC(C)(C)C(=O)CN1C2=NCCN2c2ccccc21", "relative survival (cellular ATP)": "-3.6%"}
{"smiles": "CC(C)=N/N=C1/NC(=O)C(CC(=O)Nc2ccc(C)c(C)c2)S1", "note": "(stereo not drawn)", "relative survival (cellular ATP)": "2%"}
{"smiles": "COc1ccc(NC(=O)c2cccc(F)c2)cc1OC", "relative survival (cellular ATP)": "24.8%"}
{"smiles": "CCN1C(=O)/C(=C\\c2ccc(OC)c([N+](=O)[O-])c2)C(C(=O)OC)=C1C", "relative survival (cellular ATP)": "11.8%"}
{"smiles": "COC(=O)C1=C(C)NC2=C(C(=O)CC(c3ccccc3)C2)C1c1cccc(I)c1", "note": "(stereo not drawn)", "relative survival (cellular ATP)": "22.6%"}
{"smiles": "CCOc1nc(-c2ccccc2)cc(-c2ccc(Br)cc2)n1", "relative survival (cellular ATP)": "1.9%"}
{"smiles": "Cc1cc(OCC(=O)Nc2ccccc2C(N)=O)cc(C)c1Cl", "relative survival (cellular ATP)": "2.7%"}
{"smiles": "CCCCc1ccc(/C=N/Nc2ccc([N+](=O)[O-])cc2)s1", "relative survival (cellular ATP)": "5%"}
{"smiles": "O=C(Nc1ccc(Br)c(Cl)c1)C(c1ccccc1)c1ccccc1", "relative survival (cellular ATP)": "4.5%"}
{"smiles": "O=C(NCCCCOc1ccccc1)C(O)(c1ccccc1)c1ccccc1", "relative survival (cellular ATP)": "5.8%"}
{"smiles": "CC(=O)N(C1=C(Cl)C(=O)c2ccccc2C1=O)c1cccc(Br)c1", "relative survival (cellular ATP)": "11.1%"}
{"smiles": "COc1ccc(C2/C(=C(\\O)c3ccc(F)cc3)C(=O)C(=O)N2c2nncs2)cc1", "note": "(stereo not drawn)", "relative survival (cellular ATP)": "-1.4%"}
{"smiles": "COc1ccc(N2C(=O)/C(=C/c3cc(C)n(-c4ccc([N+](=O)[O-])cc4)c3C)C(=O)NC2=S)cc1", "relative survival (cellular ATP)": "-5.8%"}
{"smiles": "CCN(CC)S(=O)(=O)c1ccc(NC(=O)c2ccc(OC)c(I)c2)cc1", "relative survival (cellular ATP)": "0.8%"}
{"smiles": "NC(=O)c1ccccc1N=Cc1ccccc1[N+](=O)[O-]", "relative survival (cellular ATP)": "1.7%"}
{"smiles": "COc1ccc(C2/C(=C(\\O)c3ccccc3)C(=O)C(=O)N2CCCCCC(=O)O)c(OC)c1", "note": "(stereo not drawn)", "relative survival (cellular ATP)": "-3.4%"}
{"smiles": "CCc1c(C)sc(NC(=O)CCc2ccc(OC)cc2)c1C#N", "relative survival (cellular ATP)": "4.9%"}
{"smiles": "COc1ccc(C2CC(=O)C3=C(C2)Nc2ccccc2NC3c2cccc(C)c2)cc1", "note": "(stereo not drawn)", "relative survival (cellular ATP)": "102% (active)"}
{"smiles": "CCOC1CC(c2ccccc2)=NN1c1ccccc1", "note": "(stereo not drawn)", "relative survival (cellular ATP)": "2.7%"}
{"smiles": "O=C(Nc1ccc(Br)cn1)c1cc2n(n1)C(C(F)(F)F)CC(c1cccs1)N2", "note": "(stereo not drawn)", "relative survival (cellular ATP)": "-3.5%"}
{"smiles": "O=C(c1ccc(C#CC2(O)CCCCC2)cc1)N1CCN(c2ccccc2Cl)CC1", "relative survival (cellular ATP)": "94.4% (active)"}
{"smiles": "C/C(CC(=O)Nc1cccc2ccccc12)=N\\NC(=O)c1ccoc1C", "relative survival (cellular ATP)": "5.7%"}
{"smiles": "O=C(CCc1ccccc1)Nc1ccccc1-c1ccccc1", "relative survival (cellular ATP)": "2.5%"}
{"smiles": "COc1ccc(/C=C(/NC(=O)c2ccco2)C(=O)Nc2ccc(C(C)=O)cc2)cc1", "relative survival (cellular ATP)": "2.4%"}
{"smiles": "CCCN1C(=O)c2ccccc2NC1c1ccc(O)c(OC)c1", "note": "(stereo not drawn)", "relative survival (cellular ATP)": "-2.6%"}
{"smiles": "Cc1ccc(NC(=O)CC2Nc3cc(C)c(C)cc3NC2=O)cc1", "note": "(stereo not drawn)", "relative survival (cellular ATP)": "6.1%"}
{"smiles": "COc1ccccc1/C=N/NC(=O)c1cc(C23CC4CC(CC(C4)C2)C3)[nH]n1", "relative survival (cellular ATP)": "3%"}
{"smiles": "O=c1nc2cc3[nH]c4c(=O)c5ccccc5c4[nH]c3cc2n1", "relative survival (cellular ATP)": "12.2%"}
{"smiles": "CC(=O)Nc1ccccc1NC(=O)COc1ccc(C)cc1C", "relative survival (cellular ATP)": "6.5%"}
{"smiles": "CCOc1c(Br)cc(/C=C2/C(=O)NN(c3ccccc3)C2=O)cc1OC", "relative survival (cellular ATP)": "5%"}
{"smiles": "CN1C(=O)C(=Cc2cc(Br)c(O)c(I)c2)C(=O)N(C)C1=O", "relative survival (cellular ATP)": "-1%"}
{"smiles": "COc1cc(OC)c(C2NC(=S)NC(C)=C2C(=O)Nc2ccc(Cl)cc2)cc1OC", "note": "(stereo not drawn)", "relative survival (cellular ATP)": "7.2%"}
{"smiles": "CCCOc1ccc(/C=C2\\C(=O)NN(c3ccccc3)C2=O)cc1OC", "relative survival (cellular ATP)": "4.3%"}
{"smiles": "COc1cccc(OCCOc2ccc(/C=C3/SC(=S)NC3=O)cc2OC)c1", "relative survival (cellular ATP)": "10.2%"}
